Some targets named below: dAsCas12a Ultra (Acidaminococcus sp., UniProt U2UMQ6 1-1307, M537R;F870L;D908A;E993A;D1235A); dAsCas12a E174R (Acidaminococcus sp., UniProt U2UMQ6 1-1307, E174R;D908A;E993A;D1235A); dAsCas12a S542R (Acidaminococcus sp., UniProt U2UMQ6 1-1307, S542R;D908A;E993A;D1235A); d-enCas12a (Acidaminococcus sp., UniProt U2UMQ6 1-1307, E174R;S542R;K548R;D908A;E993A;D1235A); d-enCas12a-Ultra (Acidaminococcus sp., UniProt U2UMQ6 1-1307, E174R;S542R;K548R;M537R;F870L;D908A;E993A;D1235A); dAsCas12a K548R (Acidaminococcus sp., UniProt U2UMQ6 1-1307, K548R;D908A;E993A;D1235A).

Common to all, as to experiment: Spec-seq (native PAGE EMSA with sequencing of bound and unbound); 25 mM Tris-HCl pH 7.4, 150 mM KCl, 5 mM MgCl2, 10% glycerol, 1 mM DTT, 40 ng/uL salmon sperm DNA; 400 nM Cas12a, 480 nM crRNA, 50 nM library, 37 C 1 h; native PAGE at room temperature; high values mean tight binding
What all share (conditions): protein: recombinant

B1: CGTA (dsDNA)
DNA 1: GCTATCTAGTGCTCAGTACGCACTGCGTAAGGAAACTTCTGGCAGGACCAGGTCATGAGATCGGAAGAGCACACGTCTGAACTCCAGTCA
DNA 2: TGACTGGAGTTCAGACGTGTGCTCTTCCGATCTCATGACCTGGTCCTGCCAGAAGTTTCCTTACGCAGTGCGTACTGAGCACTAGATAGC
RNA: AAUUUCUACUCUUGUAGAUAGGAAACUUCUGGCAGGACC
For B1, the binding signal with dAsCas12a Ultra is -8.71 lnKA; in the assay with dAsCas12a E174R it was -8.37 lnKA; with dAsCas12a S542R, -8.4 lnKA; in the assay with d-enCas12a, -2.47 lnKA; with d-enCas12a-Ultra, -0.629 lnKA.

B2: CTCC (dsDNA)
DNA 1: GCTATCTAGTGCTCAGTACGCACTGCTCCAGGAAACTTCTGGCAGGACCAGGTCATGAGATCGGAAGAGCACACGTCTGAACTCCAGTCA
DNA 2: TGACTGGAGTTCAGACGTGTGCTCTTCCGATCTCATGACCTGGTCCTGCCAGAAGTTTCCTGGAGCAGTGCGTACTGAGCACTAGATAGC
RNA: AAUUUCUACUCUUGUAGAUAGGAAACUUCUGGCAGGACC
For B2, the binding signal with dAsCas12a Ultra is -8.67 lnKA; in the assay with dAsCas12a E174R, -8.66 lnKA; with dAsCas12a S542R, -4.85 lnKA; with d-enCas12a it was -0.91 lnKA; with d-enCas12a-Ultra it was -0.27 lnKA.

B3: GCTG (dsDNA)
DNA 1: GCTATCTAGTGCTCAGTACGCACTGGCTGAGGAAACTTCTGGCAGGACCAGGTCATGAGATCGGAAGAGCACACGTCTGAACTCCAGTCA
DNA 2: TGACTGGAGTTCAGACGTGTGCTCTTCCGATCTCATGACCTGGTCCTGCCAGAAGTTTCCTCAGCCAGTGCGTACTGAGCACTAGATAGC
RNA: AAUUUCUACUCUUGUAGAUAGGAAACUUCUGGCAGGACC
As for B3, the binding signal with dAsCas12a Ultra is -7.49 lnKA; with dAsCas12a E174R, -7.49 lnKA; in the assay with dAsCas12a S542R, -7.86 lnKA; in the assay with d-enCas12a, -5.74 lnKA; in the assay with d-enCas12a-Ultra, -2.73 lnKA.

B4: GATT (dsDNA)
DNA 1: GCTATCTAGTGCTCAGTACGCACTGGATTAGGAAACTTCTGGCAGGACCAGGTCATGAGATCGGAAGAGCACACGTCTGAACTCCAGTCA
DNA 2: TGACTGGAGTTCAGACGTGTGCTCTTCCGATCTCATGACCTGGTCCTGCCAGAAGTTTCCTAATCCAGTGCGTACTGAGCACTAGATAGC
RNA: AAUUUCUACUCUUGUAGAUAGGAAACUUCUGGCAGGACC
On to B4, for which the binding signal with dAsCas12a Ultra was -8.92 lnKA; with dAsCas12a E174R, -8.74 lnKA; with dAsCas12a S542R, -8.17 lnKA; in the assay with d-enCas12a, -5.56 lnKA; in the assay with d-enCas12a-Ultra it was -3.21 lnKA.

B5: CGTG (dsDNA)
DNA 1: GCTATCTAGTGCTCAGTACGCACTGCGTGAGGAAACTTCTGGCAGGACCAGGTCATGAGATCGGAAGAGCACACGTCTGAACTCCAGTCA
DNA 2: TGACTGGAGTTCAGACGTGTGCTCTTCCGATCTCATGACCTGGTCCTGCCAGAAGTTTCCTCACGCAGTGCGTACTGAGCACTAGATAGC
RNA: AAUUUCUACUCUUGUAGAUAGGAAACUUCUGGCAGGACC
Turning to B5, the binding signal with dAsCas12a Ultra was -9 lnKA; with dAsCas12a E174R, -8.98 lnKA; in the assay with dAsCas12a S542R, -8.73 lnKA; with d-enCas12a, -4.4 lnKA; with d-enCas12a-Ultra, -1.51 lnKA.

B6: CTAA (dsDNA)
DNA 1: GCTATCTAGTGCTCAGTACGCACTGCTAAAGGAAACTTCTGGCAGGACCAGGTCATGAGATCGGAAGAGCACACGTCTGAACTCCAGTCA
DNA 2: TGACTGGAGTTCAGACGTGTGCTCTTCCGATCTCATGACCTGGTCCTGCCAGAAGTTTCCTTTAGCAGTGCGTACTGAGCACTAGATAGC
RNA: AAUUUCUACUCUUGUAGAUAGGAAACUUCUGGCAGGACC
For B6, the binding signal with dAsCas12a Ultra is -8.92 lnKA; in the assay with dAsCas12a E174R it was -8.64 lnKA; in the assay with dAsCas12a S542R, -8.47 lnKA; with d-enCas12a, -5.62 lnKA; in the assay with d-enCas12a-Ultra, -3.05 lnKA.

B7: GCTA (dsDNA)
DNA 1: GCTATCTAGTGCTCAGTACGCACTGGCTAAGGAAACTTCTGGCAGGACCAGGTCATGAGATCGGAAGAGCACACGTCTGAACTCCAGTCA
DNA 2: TGACTGGAGTTCAGACGTGTGCTCTTCCGATCTCATGACCTGGTCCTGCCAGAAGTTTCCTTAGCCAGTGCGTACTGAGCACTAGATAGC
RNA: AAUUUCUACUCUUGUAGAUAGGAAACUUCUGGCAGGACC
B7: the binding signal is -6.83 lnKA with dAsCas12a Ultra; -5.69 lnKA in the assay with dAsCas12a E174R; -7.23 lnKA with dAsCas12a S542R; -4.92 lnKA with d-enCas12a; -1.62 lnKA with d-enCas12a-Ultra.

B8: CGTC (dsDNA)
DNA 1: GCTATCTAGTGCTCAGTACGCACTGCGTCAGGAAACTTCTGGCAGGACCAGGTCATGAGATCGGAAGAGCACACGTCTGAACTCCAGTCA
DNA 2: TGACTGGAGTTCAGACGTGTGCTCTTCCGATCTCATGACCTGGTCCTGCCAGAAGTTTCCTGACGCAGTGCGTACTGAGCACTAGATAGC
RNA: AAUUUCUACUCUUGUAGAUAGGAAACUUCUGGCAGGACC
As for B8, the binding signal with dAsCas12a Ultra was -8.54 lnKA; in the assay with dAsCas12a S542R, -8.67 lnKA; in the assay with dAsCas12a K548R it was -8.4 lnKA; in the assay with d-enCas12a, -2.67 lnKA; with d-enCas12a-Ultra, -0.615 lnKA.

B9: GATA (dsDNA)
DNA 1: GCTATCTAGTGCTCAGTACGCACTGGATAAGGAAACTTCTGGCAGGACCAGGTCATGAGATCGGAAGAGCACACGTCTGAACTCCAGTCA
DNA 2: TGACTGGAGTTCAGACGTGTGCTCTTCCGATCTCATGACCTGGTCCTGCCAGAAGTTTCCTTATCCAGTGCGTACTGAGCACTAGATAGC
RNA: AAUUUCUACUCUUGUAGAUAGGAAACUUCUGGCAGGACC
For B9, the binding signal in the assay with dAsCas12a Ultra is -8.53 lnKA; in the assay with dAsCas12a E174R, -6.9 lnKA; with dAsCas12a S542R it was -8.17 lnKA; in the assay with d-enCas12a, -3.28 lnKA; with d-enCas12a-Ultra, -1.2 lnKA.

B10: GATG (dsDNA)
DNA 1: GCTATCTAGTGCTCAGTACGCACTGGATGAGGAAACTTCTGGCAGGACCAGGTCATGAGATCGGAAGAGCACACGTCTGAACTCCAGTCA
DNA 2: TGACTGGAGTTCAGACGTGTGCTCTTCCGATCTCATGACCTGGTCCTGCCAGAAGTTTCCTCATCCAGTGCGTACTGAGCACTAGATAGC
RNA: AAUUUCUACUCUUGUAGAUAGGAAACUUCUGGCAGGACC
Turning to B10, the binding signal was -8.85 lnKA with dAsCas12a Ultra; -8.75 lnKA with dAsCas12a E174R; -8.25 lnKA in the assay with dAsCas12a S542R; -4.89 lnKA with d-enCas12a; -2.56 lnKA with d-enCas12a-Ultra.

B11: GCGA (dsDNA)
DNA 1: GCTATCTAGTGCTCAGTACGCACTGGCGAAGGAAACTTCTGGCAGGACCAGGTCATGAGATCGGAAGAGCACACGTCTGAACTCCAGTCA
DNA 2: TGACTGGAGTTCAGACGTGTGCTCTTCCGATCTCATGACCTGGTCCTGCCAGAAGTTTCCTTCGCCAGTGCGTACTGAGCACTAGATAGC
RNA: AAUUUCUACUCUUGUAGAUAGGAAACUUCUGGCAGGACC
With B11, the binding signal with dAsCas12a Ultra was -8.91 lnKA; in the assay with dAsCas12a S542R, -8.63 lnKA; in the assay with d-enCas12a, -5.81 lnKA; with d-enCas12a-Ultra, -3.46 lnKA.

B12: GAGA (dsDNA)
DNA 1: GCTATCTAGTGCTCAGTACGCACTGGAGAAGGAAACTTCTGGCAGGACCAGGTCATGAGATCGGAAGAGCACACGTCTGAACTCCAGTCA
DNA 2: TGACTGGAGTTCAGACGTGTGCTCTTCCGATCTCATGACCTGGTCCTGCCAGAAGTTTCCTTCTCCAGTGCGTACTGAGCACTAGATAGC
RNA: AAUUUCUACUCUUGUAGAUAGGAAACUUCUGGCAGGACC
For B12, the binding signal with dAsCas12a Ultra was -8.96 lnKA; in the assay with dAsCas12a S542R, -8.5 lnKA; with d-enCas12a, -5.82 lnKA; with d-enCas12a-Ultra, -3.42 lnKA.

B13: CTGA (dsDNA)
DNA 1: GCTATCTAGTGCTCAGTACGCACTGCTGAAGGAAACTTCTGGCAGGACCAGGTCATGAGATCGGAAGAGCACACGTCTGAACTCCAGTCA
DNA 2: TGACTGGAGTTCAGACGTGTGCTCTTCCGATCTCATGACCTGGTCCTGCCAGAAGTTTCCTTCAGCAGTGCGTACTGAGCACTAGATAGC
RNA: AAUUUCUACUCUUGUAGAUAGGAAACUUCUGGCAGGACC
Take B13: the binding signal with dAsCas12a Ultra is -8.41 lnKA; with dAsCas12a S542R, -8.41 lnKA; with d-enCas12a it was -5.63 lnKA; in the assay with d-enCas12a-Ultra, -3.17 lnKA.

B14: CTCA (dsDNA)
DNA 1: GCTATCTAGTGCTCAGTACGCACTGCTCAAGGAAACTTCTGGCAGGACCAGGTCATGAGATCGGAAGAGCACACGTCTGAACTCCAGTCA
DNA 2: TGACTGGAGTTCAGACGTGTGCTCTTCCGATCTCATGACCTGGTCCTGCCAGAAGTTTCCTTGAGCAGTGCGTACTGAGCACTAGATAGC
RNA: AAUUUCUACUCUUGUAGAUAGGAAACUUCUGGCAGGACC
Regarding B14, the binding signal was -8.8 lnKA in the assay with dAsCas12a Ultra; -8.26 lnKA with dAsCas12a E174R; -6.35 lnKA with dAsCas12a S542R; -1.97 lnKA with d-enCas12a; -0.439 lnKA in the assay with d-enCas12a-Ultra.

B15: GCTC (dsDNA)
DNA 1: GCTATCTAGTGCTCAGTACGCACTGGCTCAGGAAACTTCTGGCAGGACCAGGTCATGAGATCGGAAGAGCACACGTCTGAACTCCAGTCA
DNA 2: TGACTGGAGTTCAGACGTGTGCTCTTCCGATCTCATGACCTGGTCCTGCCAGAAGTTTCCTGAGCCAGTGCGTACTGAGCACTAGATAGC
RNA: AAUUUCUACUCUUGUAGAUAGGAAACUUCUGGCAGGACC
For B15, the binding signal with dAsCas12a Ultra was -6.65 lnKA; with dAsCas12a E174R it was -6.48 lnKA; with dAsCas12a S542R, -7.23 lnKA; with d-enCas12a, -4.98 lnKA; with d-enCas12a-Ultra, -1.57 lnKA.

The record behind these values is PMC8222333, “AsCas12a ultra nuclease facilitates the rapid generation of therapeutic cell medicines”.
